14-3-3 Bad PPI – disrupts binding of bovine 14-3-3 zeta to phospho-Bad peptide. inhibition, % at 21.7 µM. 0.71% of 220,000 active. TR-FRET 14-3-3zeta/Dy647-pBad peptide displacement, 1 h. P63103;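 active means inhibition above about 70%, limit read from the data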;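 further: 0% = full 14-3-3 plus peptide FRET controls and 100% = background without 14-3-3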
Mcl1-Bid inh – Mcl-1/Bid interaction inhibition; Q07820; TR-FRET Mcl-1/Bid-Dy647 peptide binding, 1536-well; inhibition, % at 21.7 µM; 0.97% of 220,000 active; AID 1021;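 active means compounds that cut the binding signal by more than half at the single screening dose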;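 further: His-tagged Mcl-1 with europium anti-His antibody binding Bid BH3 peptide; 0% = Mcl-1 plus peptide wells and 100% = peptide-only wells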
Target sequence (Q07820 whole entry, looked up): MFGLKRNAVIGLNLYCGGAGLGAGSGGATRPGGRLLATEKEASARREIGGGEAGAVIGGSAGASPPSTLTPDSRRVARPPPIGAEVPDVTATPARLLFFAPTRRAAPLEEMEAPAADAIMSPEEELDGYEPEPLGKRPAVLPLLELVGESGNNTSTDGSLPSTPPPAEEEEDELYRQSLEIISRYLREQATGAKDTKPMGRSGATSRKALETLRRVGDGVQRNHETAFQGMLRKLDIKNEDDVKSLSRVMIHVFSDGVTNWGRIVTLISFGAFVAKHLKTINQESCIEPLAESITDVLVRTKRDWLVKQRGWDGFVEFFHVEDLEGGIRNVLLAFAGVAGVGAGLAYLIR
NCF1 inh – blocks human p47phox regulatory protein of NADPH oxidases | AID 1274 | p47phox/p22phox peptide binding, fluorescence polarization, 2 h | 0.53% of 220,000 active | inhibition, % at 24.7 µM;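 active means inhibition above about 30%, limit read from the data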;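 further: 0% = p47phox with labelled peptide and 100% = labelled peptide alone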
Target sequence (P14598 whole entry, looked up): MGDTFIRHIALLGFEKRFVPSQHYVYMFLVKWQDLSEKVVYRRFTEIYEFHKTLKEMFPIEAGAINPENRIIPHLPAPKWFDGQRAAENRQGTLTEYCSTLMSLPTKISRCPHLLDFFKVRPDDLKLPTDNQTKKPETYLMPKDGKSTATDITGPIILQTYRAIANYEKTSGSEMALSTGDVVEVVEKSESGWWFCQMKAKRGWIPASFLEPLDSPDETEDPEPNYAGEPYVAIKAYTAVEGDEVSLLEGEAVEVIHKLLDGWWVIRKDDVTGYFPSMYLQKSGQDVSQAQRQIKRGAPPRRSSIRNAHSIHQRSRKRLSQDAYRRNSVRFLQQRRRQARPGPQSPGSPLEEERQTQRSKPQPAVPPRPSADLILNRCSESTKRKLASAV
Mcl1-Noxa inh – disrupts binding of human Mcl-1 to Noxa peptide; TR-FRET Mcl-1/Noxa peptide binding, 2 h; inhibition, % at 21.7 µM; 1.5% of 220,000 active; AID 1022;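 active means compounds that cut the protein-peptide binding signal by more than 50% relative to plate controls in a single-dose test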;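 further: His-tagged Mcl-1 with rhodamine Noxa BH3 peptide and terbium anti-His antibody; 0% = Mcl-1 plus Noxa peptide wells and 100% = peptide-only wells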
Bim-Mcl-1 – human Bim-Mcl-1 interaction inhibition. Q07820. Bead-based flow cytometry, Bim peptide-Mcl-1 binding. inhibition, % at 10 µM. 0.1% of 190,000 active. AID 1009; in the data active means inhibition above about 40%;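 further: 0% = no compound tracer wells and 100% = peptide blocker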
m-calpain inh – inhibitors of pig calpain II; purified calpain II, fluorogenic peptide substrate, 30 min; inhibition, % at 16 µM; 0.37% of 220,000 active;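 active means inhibition above about 50%, limit read from the data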
* = called active by the depositor; i = inactive; x = not tested or not shown; + = active, no number; [ ] = dose if it differs, or a comment. A selection: hits, their analogues and other compounds. The true share with any hit is near 3.4%.

SMILES | 14-3-3 Bad PPI | Mcl1-Bid inh | NCF1 inh | Mcl1-Noxa inh | Bim-Mcl-1 | m-calpain inh
Cc1ccc2cccc(S(=O)(=O)N3CCCc4ccccc43)c2n1 | -3.8 | -18.8 | -6.9 | 12.5 | -3.0 | 11.4
O=C(c1cc([N+](=O)[O-])ccc1N1CCOCC1)N1CCCCC1 | 3.8 | -6.2 | 3.6 | 2.1 | x | 81.9*
O=C(O)COc1ccccc1/C=N/Nc1ccc(S(=O)(=O)Nc2ccc(Cl)cc2)cc1[N+](=O)[O-] | 21.1 | 23.3 | -6.2 | 72.9* | 0.0 | -52.5
Cc1ccc2nc(SC(C)C(=O)NC3CCCc4ccccc43)[nH]c2c1 (stereo unspecified) | -5.2 | 84.0* | -2.0 | 10.6 | -4.0 | 9.3
CO/N=C1\CCn2c1c(C)c1ccccc12 | 71.5* | 43.8 | -3.1 | 9.2 | x | 6.9
CCc1ccc(NC(=O)CSc2nnc(Cn3c(=O)sc4ccccc43)n2C)cc1 | -5.3 | 0.6 | -3.3 | 10.9 | -1.0 | 2.8
O=[N+]([O-])c1ccc(/C=N/n2c(CO)nc3ccccc32)s1 | 10.1 | 30.3 | 6.3 | 57.7* | -6.0 | -4.8
CSCC[C@@H](Nc1nc(-c2ccccc2)nc2c1oc1ccccc12)C(=O)O | 1.6 | 60.4* | -3.7 | 26.5 | -2.0 | -17.6
S=C(NCc1ccc(Cl)cc1)NC1CCN(Cc2ccccc2)CC1 | -4.0 | 74.5* | -4.0 | 21.7 | -6.0 | 54.0*
CCOC(=O)C1=C(CP(=O)(c2ccccc2)c2ccccc2)NC(=O)NC1c1ccc(OC)cc1 (stereo unspecified) | 7.7 | -2.9 | 0.8 | 4.4 | 74.0* | -26.9
O=C(Nc1ccccc1-c1ccccc1)c1ccc(NC(=O)c2ccco2)cc1 | 1.6 | 3.1 | -13.8 | 14.4 | 0.0 | -21.9
Cc1ccc(-n2[nH]c(=O)c3cccnc32)cc1 | -12.9 | -11.2 | -1.6 | 64.6* | -5.0 | 15.4
O=C(Oc1ccc(-c2nccc(-c3ccccn3)n2)cc1)c1cccc(C(F)(F)F)c1 | -16.0 | 4.7 | -2.2 | -9.6 | -2.0 | -10.4
CC(=O)CCc1ccc(Oc2nc(-c3cccnc3)nc3ccccc23)cc1 | -5.5 | -11.7 | -47.0 | 7.0 | -2.0 | -49.8
CN1CCN(c2ncnc3c2[nH]c2ccc(F)cc23)CC1 | 1.2 | -9.9 | -1.4 | 37.0 | -5.0 | -239.8
COc1ccc(N=Cc2cc(Cc3ccccc3Cl)cc([N+](=O)[O-])c2O)cc1OC | 22.5 | -0.7 | -228.2 | 61.4* | -1.0 | -63.8
O=[N+]([O-])c1cccc(-c2nc3ccc([N+](=O)[O-])cc3[nH]2)c1 | 10.2 | 10.1 | -42.7 | 58.1* | 2.0 | -45.9
Cc1ccc(NC(=O)CN2CCc3ccccc3C2)cc1F | 66.7 | 97.5* | 4.5 | 26.6 | x | -17.7
CCOC(=O)c1cnc2c(C)cccc2c1Nc1cccc(C(=O)O)c1 | -3.0 | -15.8 | -7.5 | -4.9 | x | -8.5
Cc1ccc(C(=O)Nc2cc(C)c(OCC(=O)N3CCOCC3)c(C)c2)cc1 | 3.5 | -4.4 | -5.5 | 7.0 | 2.0 | -2.1
COc1ccc(C(=O)Cc2nnc(C)s2)cc1 | -5.7 | -3.3 | -3.2 | -0.3 | -3.0 | 6.1
CCN(CC)S(=O)(=O)c1ccc(N2CCOCC2)c(NC(=O)c2ccc(C#N)cc2)c1 | -0.8 | -17.4 | -6.2 | 8.3 | -2.0 | -14.6
Cc1c(O)ccc(/C=N/Nc2nc(-c3cccnc3)nc3ccccc23)c1O | 10.8 | -10.6 | -89.9 | 89.2* | x | -20.7
Fc1cc(F)cc(NC(=S)Nc2ccccc2N2CCOCC2)c1 | 8.8 | -23.0 | -4.2 | 18.3 | -3.0 | 12.9
O=C(O)c1ccc(Cl)c(S(=O)(=O)NC(Cc2ccccc2)C(=O)O)c1 (stereo unspecified) | 0.7 | -20.7 | -1.9 | 5.5 | 0.0 | 20.9
SMILES | 14-3-3 Bad PPI | Mcl1-Bid inh | NCF1 inh | Mcl1-Noxa inh | Bim-Mcl-1 | m-calpain inh
O=C1CCN(S(=O)(=O)c2cccs2)c2ccc(C(F)(F)F)cc2N1 | -19.9 | -25.7 | 5.0 | -0.3 | -3.0 | 22.4
CNc1ccc(Br)cc(C(=O)/C=C/c2ccc3c(c2)OCO3)c1=O | 68.3 | -21.9 | -1.6 | 67.7* | 8.0 | -43.3
O=C(/C=C/c1ccc(Br)o1)NC(c1ccccc1)c1ccccc1 | 7.8 | -41.9 | -20.9 | 27.0 | -3.0 | 8.6
Cc1oc(-c2ccccc2)cc1C(=O)Nc1ccc(N(C)C)cc1 | 2.6 | 6.0 | -3.0 | 72.8* | 0.0 | 14.4
COC(=O)c1ccc(Sc2ccccn2)c([N+](=O)[O-])c1 | -8.4 | 54.8* | 1.2 | -2.0 | -5.0 | -7.5
COc1cc(/C=C(/NC(C)=O)C(=O)O)cc(Cl)c1OCc1ccc(Br)cc1 | 2.0 | -18.6 | -13.5 | 101.9* | x | -86.8
CC1CCN(Cc2cnc(Cl)s2)CC1 | 12.1 | 5.1 | -5.5 | -2.2 | -3.0 | 51.0*
CC1CCc2c(sc(NC(=O)CSc3ncnc4c3cnn4-c3ccccc3Cl)c2C#N)C1 (stereo unspecified) | 27.9 | -10.1 | -9.1 | -1.2 | -5.0 | -45.2
O=C(NCCN1CCNCC1)c1ccccn1 | 72.5* | 7.2 | -0.1 | 28.5 | 0.0 | 15.9
O=C(O)CC(CCc1ccccc1)OC1OC(CO)C(O)C(O)C1O (stereo unspecified) | 18.9 | -60.0 | -16.4 | 92.3* | x | -23.0
O=C(CSc1nnc(-c2cccnc2)n1C1CCCCC1)NC1CCCC1 | -7.5 | -26.1 | -6.8 | 56.4* | -3.0 | 6.5
CCOC(=O)Nc1sc(=S)n(C)c1C | 84.2* | -31.3 | -7.4 | 17.1 | -3.0 | 17.1
CCC(=O)NC(NC(=S)Nc1c(C)n(C)n(-c2ccccc2)c1=O)C(Cl)(Cl)Cl (stereo unspecified) | 2.4 | -15.2 | -8.5 | 7.9 | -2.0 | -9.3
O=C(NC(=S)Nc1cc(-c2nc3ccccc3[nH]2)ccc1Cl)c1ccc2c(c1)OCO2 | 52.6 | 58.8* | -21.9 | 0.7 | -8.0 | -39.0
CCN(C(=O)COC(=O)C1CCN(S(=O)(=O)c2cccs2)CC1)c1ccccc1 | -8.7 | -9.8 | -3.7 | 21.5 | 1.0 | -2.9
CCc1nnc(NS(=O)(=O)c2ccc(N=CC3=C(O)CC(C)(C)CC3=O)cc2)s1 | 63.6 | -44.0 | -4.2 | -6.7 | 44.0* | 20.7
CCN1CCN(C(c2ccccc2)c2nnnn2Cc2ccccc2)CC1 (stereo unspecified) | 62.0 | 33.6 | 2.3 | 43.0 | -2.0 | -8.6
O=[N+]([O-])c1ccc(-c2ccc(/C=N/c3c(-c4ccco4)nc4ccccn34)o2)c(Cl)c1 | 10.0 | 56.8* | -5.7 | 62.1* | 6.0 | -139.7
COc1ccc(S(=O)(=O)n2[nH]c(=O)c(CCO)c2C)c([N+](=O)[O-])c1 | -3.5 | -33.6 | -16.5 | 14.5 | 0.0 | -14.9
C=CSc1sc(Cl)c(N2CCOCC2)c1[N+](=O)[O-] | -2.7 | -32.5 | -6.4 | 6.3 | 0.0 | 0.7
CCOC(=O)c1cc(C#N)c(C)nc1N(CC)CC | 3.0 | -3.8 | -3.5 | -12.8 | x | 0.1
CCO[C@H]1OC(C(=O)N2CCCCCCC2)=C[C@@H](c2ccccc2)[C@@H]1CCCO | 1.8 | 37.6 | x | 29.1 | 0.0 | 2.0
CC(C)(C)NC(=O)CN(Cc1ccc2c(c1)OCO2)C(=O)CNC(=O)c1cccs1 | 1.8 | -31.0 | 2.1 | 7.5 | 0.0 | 17.1
O=C(NN=C1C2CC3CC1CC(Cl)(C3)C2)c1ccccn1 | 8.8 | 10.0 | -5.9 | 67.4* | -1.0 | 27.3

Assay outcomes as filed in PubChem BioAssay.
